The panel holds about 83,000 compounds, 20% with a hit somewhere; the sample as a whole holds those more often.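 Each cell line was grown in a 96-well plate and treated with one concentration of compound for 48 hours. Values below 10 were considered active.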 Values without a mark were called inactive. Calls of active or inactive are those of the source.
Tested on: HOP-92 NSCLC
Test: NCI-60 one-dose screen, 48 h (100 = growth as untreated, 0 = no growth, -100 = all killed)
Settings: 10 µM unless noted
Procedure: Growth inhibition of the HOP-92 human Non-Small Cell Lung tumor cell line is measured as a screen for anti-cancer activity. Cells are grown in 96 well plates and exposed to the test compound for 48 hours. Compounds are tested at a single concentration, which is 10^-5 M for most compounds. The reported endpoint is percent growth (GI% or GIPRCNT), where numbers from 0 - 100% represent growth inhibition, and numbers from -100% - 0 represent cell death. For example, a value of 40 represents 60% growth inhibition. A value of 0 means no net growth occurred over the course of the experiment. A value of -40 indicates 40% of cells at the beginning of the experiment died by the end of the experiment. A value of -100 means all cells are dead at the end of the experiment.
NCI-60 Human Tumor Cell Lines Screen was performed using the standard one-dose NCI protocol, which is described in more detail at https://dtp.cancer.gov/discovery_development/nci-60/default.htm.
Compounds with GIPRCNT values below 10 were considered active. Activity score was based on GIPRCNT using the following formula: […]
Score is 0 for GIPRCNT values of 100 or above, 50 for GIPRCNT values of 0, and 100 for GIPRCNT values of -100.

| SMILES | growth |
| --- | --- |
| O=C(Nc1cccc(-n2cnc3cc(-c4ccc(O)cc4)ccc32)c1)C1CC1 | 125% |
| C=C1CC[C@@H]2[C@]3(C)COC(c4cn[nH]c4-c4ccc(C)cc4)O[C@@H]3CC[C@@]2(C)[C@@H]1C/C=C1/C(=O)OCC1O (stereo not given in full) | -9.12% (active) |
| COc1ccc(-c2nnc3ccc(N/N=C/c4ccc(C)cc4)nn23)cc1 | 18.9% |
| COc1ccc2oc(=O)c(C3(C)NC(=O)c4c(/C=C/C(=O)OC(C)(C)C)cccc4N3)cc2c1 (stereo not given) | 32.9% |
| Nc1nc(-c2ccccc2)c(N=Nc2ccc(Cl)cc2[N+](=O)[O-])s1 | 68% |
| CCN1CCN(Cc2ccc(C(=O)Nc3cccc(C#Cc4cccc5[nH]nc(N)c45)c3)cc2C(F)(F)F)CC1 | -69.8% (active) |
| COc1cc2oc(-c3cccc(NC(=O)[C@H](Cc4ccccc4)NC(=O)OC(C)(C)C)c3)cc(=O)c2c(OC)c1OC | 61.7% |
| CC(=O)OC[C@@]1(C)C2CC[C@]3(C)C(CC=C4C5CC(C)(C)CC[C@]5(C(=O)Nc5ccc(F)cc5)CC[C@]43C)[C@@]2(C)C[C@@H](OC(C)=O)[C@@H]1OC(C)=O (stereo not given in full) | 54.2% |
| NS(=O)(=O)c1ccc(-n2cc(-c3cccc(NC(=O)c4cc(N5CCOCC5)cc(C(F)(F)F)c4)c3)nn2)cc1 | 9.47% (active) |
| Cc1ccc(C(SCCNCc2cc(N(C)C)ccn2)(c2ccccc2)c2ccccc2)cc1 | -25.4% (active) |
| CC1(C)CC[C@]2(C(=O)O)CC[C@]3(C)C(=CCC4[C@@]5(C)C[C@@H](O)[C@@H]6OC(c7ccccc7F)OC[C@@]6(C)C5CC[C@]43C)C2C1 (stereo not given in full) | 5.75% (active) |
| COc1ccc(C(=O)/C=C/c2ccc(OCc3ccc(F)cc3)c(OC)c2)cc1OC | -14.8% (active) |
| COCOc1ccc2c(=O)c(C)c(C(=O)N[C@@H](Cc3ccccc3)C(O)C(=O)NCCc3ccc(OC)cc3)oc2c1 (stereo not given in full) | 117% |
| COc1ccc(/C=N/NC(=O)Cn2nc(Cc3ccc(OC)cc3)c3onc(C)c3c2=O)cc1 | -20% (active) |
| COc1ccc(/C=C2\C(=O)Nc3ccc(Cl)cc32)cc1OCc1ccccn1 | -12.7% (active) |
| COc1ccccc1/C=C/C(=O)c1ccc(OC)c(S(N)(=O)=O)c1 | 48.6% |
| Clc1cccc(-c2ccc(OCCCN3CCN(c4ccncc4)CC3)cc2)c1 | -1.12% (active) |
| Cc1ccc([C@H]2C(C(=O)c3ccc(Cl)cc3)C3(N[C@@H]2c2ccccc2)C(=O)Nc2ccccc23)cc1 (stereo not given in full) | -3.21% (active) |
| O=C(NNc1nc2cc(F)ccc2n2c(CN3CC4CNCC4C3)ccc12)c1ccncn1 (stereo not given) | 34.5% |
| CC(=O)Oc1ccccc1C(=O)[Se]C(=NC1CCCCC1)NC1CCCCC1 | -13.6% (active) |

| SMILES | growth |
| --- | --- |
| O=C(O)c1ccc(-c2ccc(/C=N/NC(=O)c3[nH]c4ccc(Br)cc4c3-c3ccccc3)o2)cc1 | -8.72% (active) |
| COc1ccc2c(c1)C(=N/N=C(\C)c1ccc(OC)c(S(N)(=O)=O)c1)C(=O)N2 | 79% |
| COc1ccc(N2N=C(c3ccc4c(c3)OCO4)CC2c2cccc(NC(=O)CCCNS(=O)(=O)c3ccc(F)cc3)c2)cc1 (stereo not given) | 90.4% |
| N#Cc1ccc(/C=N/NC(=O)c2[nH]c3ccc(Br)cc3c2-c2ccccc2)o1 | -2.77% (active) |
| CC1(C)CC[C@]2(C(=O)O)CC[C@]3(C)C(=CCC4[C@@]5(C)C[C@@H](O)[C@@H]6OC(c7ccccc7Br)OC[C@@]6(C)C5CC[C@]43C)C2C1 (stereo not given in full) | -1.51% (active) |
| O=c1c2ccccc2nc(-c2ccccc2)n1/N=C/c1ccc2ccccc2c1 | 79.7% |
| CSc1ccc(C(=O)Nc2ccc3nnn(/C(C#N)=C/c4ccccn4)c3c2)cc1 | -24.8% (active) |
| Clc1ccc(-c2ccc(OCCCN3CCN(c4ccncc4)CC3)cc2)cc1 | 15.9% |
| CCCCSc1nc(NCCc2c[nH]c3ccccc23)c(C#N)c(-c2ccc(OC)cc2)n1 | 47.3% |
| CC(=O)Nc1cccc(Nc2nc(NCc3ccccc3)c3ccccc3n2)c1 | -83.5% (active) |
| Cc1cc2nc3c4ccccc4n(CCCN(C)C)c3nc2cc1C | -18.2% (active) |
| CC1[C@H]2[C@H](C[C@H]3[C@@H]4CC=C5c6sc(Nc7ccccc7F)nc6CC[C@]5(C)[C@H]4CC[C@@]32C)O[C@]12CC[C@@H](C)CO2 (stereo not given in full) | -59.2% (active) |
| N#Cc1c(-c2ccc(Cl)cc2)nc2n[nH]c(-c3ccc(Cl)cc3)c2c1-c1ccc(C(F)(F)F)cc1 | -25.9% (active) |
| COc1cc(/C=C/C(=O)c2nnn(-c3ccc(Cl)cc3)c2C)cc(OC)c1OC | 38.7% |
| CCOc1ccc(-c2c(C#N)c(-c3ccc(Cl)cc3)nc3n[nH]c(-c4ccc(Cl)cc4)c23)cc1OC | 36.7% |
| C=C1CCC2C3(C)COC(c4ccc(F)cc4)OC3CCC2(C)C1C/C=C1/C(=O)OCC1O (stereo not given) | -43.7% (active) |
| CCN(CC)c1ccc(/C=N/Nc2nc(-c3ccc(C)cc3)cs2)c(O)c1 | 108% |
| N#Cc1c(-c2ccc(Cl)cc2)nc2n[nH]c(-c3ccc(Cl)cc3)c2c1-c1cccs1 | 15.7% |
| C#CCOc1ccc(/C=N/Nc2nc(-c3ccc(F)cc3)cs2)cc1OC | 34.2% |
| O=C(/C=C/Nc1ccc(Cl)cc1)c1ccc2c(c1)Nc1ccccc1S2 | 13.6% |

Reference: PubChem BioAssay (NCI)
